From PubChem BioAssay (EPA / NIEHS)
Inconclusive results are not listed. Activity calls are given as the source filed them. The calls were made as follows, unless noted: active = hit-call score of the fitted dose curve at least 0.9, where 1 is the maximum; inconclusive = response in the unintended direction; inactive = score below 0.9.

Columns and labels:
[1] = IUF_NPC2-5_cytotoxicity_72hr: Cytotoxicity Assessment at 72 hours in the Leibniz Research Institute for Environmental Medicine (IUF) Neural Progenitor Cell Migration and Differentiation Assay for Cytotoxicity (NPC2-5) (AID 2284306);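 also: LDH release into supernatant measured by resorufin fluorescence marking membrane damage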
Summary of the method: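 Membrane integrity loss was scored from fluorescence (RFU) of resorufin generated by LDH in culture supernatant, 72 h after dosing. Differentiating human progenitor spheres received seven serial compound concentrations alongside a solvent control.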

[2] = IUF_NPC2-5_cytotoxicity_120hr: Cytotoxicity Assessment at 120 hours in the Leibniz Research Institute for Environmental Medicine (IUF) Neural Progenitor Cell Migration and Differentiation Assay (NPC2-5) (AID 2284307);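 as to AC50: LDH released into supernatant as membrane damage marker via resorufin fluorescence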
Summary of the method: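 hNPC spheres on PDL/laminin, N2 medium, 37C; 7 concs + solvent control, DMSO ≤0.1%; 5-day exposure, half medium changed day 3. LDH in supernatant at 120 h, resazurin→resorufin fluorescence, gain-of-signal.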

[3] = IUF_NPC2-5_cell_number_120hr: Cell Number Assessment at 120 hours in the Leibniz Research Institute for Environmental Medicine (IUF) Neural Progenitor Cell Migration and Differentiation Assay (NPC2-5) (AID 2284308; active = hit-call score of the fitted dose curve at least 0.9, where 1 is the maximum; inactive = score below 0.9;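 also: count of Hoechst-stained nuclei in migration zone around plated human neural progenitor spheres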)
Summary of the method: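 Hoechst-stained nuclei within the migration area were counted by automated high content imaging after 120 h. Single hNPC spheres differentiated on poly-D-lysine/laminin in DMEM/F12 (3:1) with 1% N2, compound present throughout, DMSO ≤0.1%.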

[4] = CCTE_Mundy_HCI_iCellGluta_NOG_NeuriteLength: CCTE's Neurite Outgrowth Assay in iCellGluta cells for Neurite Length, Mundy Lab (AID 2284318)
Summary of the method: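 Automated high-content imaging of betaIII-tubulin (Alexa Fluor-488) and Hoechst-stained cells gave neurite length, normalized to the DMSO baseline.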

[5] = IUF_NPC1_cytotoxicity_72hr: Cytotoxicity Assessment at 72 hours in the Leibniz Research Institute for Environmental Medicine (IUF) Neural Progenitor Cell Proliferation Assay (NPC1) (AID 2284332);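 also: rising LDH signal means more cytotoxicity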
Summary of the method: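 Human fetal neural progenitor spheres (0.3 mm) in EGF/FGF proliferation medium, 37C, exposed 72 h without renewal. LDH release in supernatant read by resorufin fluorescence; gain of signal scored relative to dynamic range.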

[6] = CCTE_Deisenroth_5AR_NBTE_donor: CCTE's 5alpha-reductase NanoBRET Target Engagement Assay […], Deisenroth Lab (AID 2284319; active = hit-call score of the fitted dose curve at least 0.9, where 1 is the maximum; inactive = score below 0.9); conditions: actives raise or lower the signal
Summary of the method: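 HEK293T cells transiently expressing SRD5A2-NanoLuc, exposed 5 h to chemicals (8 points, 10 nM - 29.9 uM), with testosterone tracer for the final 2 h. Donor luminescence at 460 nm read after Nano-Glo substrate plus extracellular NanoLuc inhibitor; bidirectional fit versus DMSO.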

[7] = CCTE_Deisenroth_5AR_NBTE_acceptor: CCTE's 5alpha-reductase NanoBRET Target Engagement Assay - Autofluorescence Screen, Deisenroth Lab (AID 2284321; active = hit-call score of the fitted dose curve at least 0.9, where 1 is the maximum; inactive = score below 0.9;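 also: compound fluorescence in the acceptor channel under 460 nm excitation flags autofluorescence artifacts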); conditions: actives raise or lower the signal
Summary of the method: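 Autofluorescence check: ToxCast chemicals, nominal 100 uM, excitation 460 nm, n=3 runs. Acceptor fluorescence endpoint, bidirectional fit relative to DMSO. Parent assay in HEK293T, 5 h post-dose.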

SRD5A2 (gene 6716) = assay: CCTE_Deisenroth_5AR_NBTE_ratio: CCTE's 5alpha-reductase NanoBRET Target Engagement Assay - Ratio, Deisenroth Lab (AID 2284322; active = hit-call score of the fitted dose curve at least 0.9, where 1 is the maximum; inactive = score below 0.9); conditions: actives raise or lower the signal
Summary of the method: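 HEK293T transiently expressing SRD5A2-NanoLuc; cells exposed to chemical (8-point, 10 nM - 29.9 uM) for 5 h total, testosterone tracer added for final 2 h. NanoBRET acceptor/donor ratio (650/460 nm), bidirectional fit vs DMSO.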

[8] = TAMU_PeakParms_SingleDonor1434_Asystole: Texas A&M University (TAMU) 1.5-hr Human Induced Pluripotent Stem Cell (iPSC)-derived Cardiomyocytes Calcium (Ca+2) Flux Assay for Cardiotoxicity: Asystole (quiescence of beating) (AID 2284328)
Summary of the method: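 Average Ca2+-flux peak frequency (beats/s) was recorded in single-donor iPSC-derived cardiomyocytes after 90 min exposure (0.2–100 uM final, 0.5% DMSO). Asystole POD set as EC95 against DMSO, no preprocessing.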

IYD (gene 389434) = assay: CCTE_GLTED_hIYD: CCTE's human Iodotyrosine Deiodinase (xIYD) Inhibition Assay, Great Lakes Toxicology and Ecology Division (GLTED) Lab (AID 2284317);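 also: cell-free human IYD enzyme made in baculovirus insect cells; iodide freed from monoiodotyrosine measured by cerium arsenite color change at 420 nm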
Summary of the method: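 hIYD: baculovirus-expressed human IYD deiodinated monoiodotyrosine for 3 h with test chemical; free iodide was measured by Sandell-Kolthoff absorbance at 420 nm and normalized to MNT and DMSO/NaOH controls.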

[9] = system: Brachyury (BRA) Protein Expression, Deisenroth Lab, TBXT (gene 6862); assay: CCTE_Deisenroth_DEVTOX-GLR_legacy_Bra: (Legacy) CCTE's DevTox GLR-Endo Assay Evaluation of Brachyury (BRA) Protein Expression, Deisenroth Lab (AID 2284329; active = hit-call score of the fitted dose curve at least 0.9, where 1 is the maximum; inactive = score below 0.9)
Summary of the method: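 Human pluripotent RUES2-GLR line was exposed twice during 48 h differentiation to a 10-point series, 1 nM - 200 uM. Fraction of Bra-positive cells was scored by imaging against pluripotent baseline and fitted after 0.2% DMSO subtraction.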

[10] = CCTE_Deisenroth_DEVTOX-GLR_legacy_CellCount: (Legacy) Viability Assessment in CCTE's DevTox GLR-Endo Assay, Deisenroth Lab (AID 2284331; active = hit-call score of the fitted dose curve at least 0.9, where 1 is the maximum; inactive = score below 0.9); conditions: actives raise or lower the signal
Summary of the method: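 Human pluripotent RUES2-GLR cells differentiated 48 h with two 24-h-interval exposures, 10-point 1 nM–200 uM series, 0.2% DMSO. Fixed nuclei counted by high-content imaging (5 fields/well); bidirectional fit vs DMSO, n≥4.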

SMILES: CN(C)C(=S)SSC(=S)N(C)C
- AC50 [1]: 26.4 µM (active)
- AC50 [2]: 13 µM (active)
- AC50 [3]: 26.1 µM (active)
- AC50 [4]: 0.0483 µM (active)
- AC50 [5]: 20.5 µM (active)

SMILES: CCCCNC(=O)OCC#CI
- AC50 [6]: 50 µM (active)
- AC50 [7]: 50 µM (active)
- AC50 (SRD5A2 (gene 6716)): 50 µM (active)
- outcome [8]: inactive

SMILES: COP(N)(=O)SC (configuration not stated)
- outcome [1]: inactive
- outcome [2]: inactive
- outcome [3]: inactive
- outcome [4]: inactive
- outcome [5]: inactive

SMILES: CC1COC(Cn2cncn2)(c2ccc(Oc3ccc(Cl)cc3)cc2Cl)O1 (configuration not stated)
- outcome (IYD (gene 389434)): inactive

SMILES: COC(=O)c1ccccc1C(=O)OC
- outcome [9]: inactive
- outcome [10]: inactive

SMILES: C=CCC1=C(C)[C@@H](OC(=O)[C@@H]2[C@@H](C=C(C)C)C2(C)C)CC1=O
- AC50 [4]: 5.87 µM (active)

SMILES: Oc1ccccc1-c1ccccc1
- outcome (IYD (gene 389434)): inactive
- outcome [6]: inactive
- outcome [7]: inactive
- AC50 (SRD5A2 (gene 6716)): 31.5 µM (active)
- outcome [8]: inactive

SMILES: N#CC(CCc1ccc(Cl)cc1)(Cn1cncn1)c1ccccc1 (configuration not stated)
- outcome [6]: inactive
- outcome [7]: inactive
- outcome (SRD5A2 (gene 6716)): inactive

SMILES: COP(=S)(OC)Oc1nc(Cl)c(Cl)cc1Cl
- outcome [2]: inactive
- outcome [3]: inactive
- AC50 [4]: 23.9 µM (active)
- outcome [5]: inactive

SMILES: CNC(=O)ON=CC(C)(C)SC
- outcome [1]: inactive
- outcome [2]: inactive
- outcome [3]: inactive
- outcome [8]: inactive
- outcome [5]: inactive

SMILES: COC(=O)N(OC)c1ccccc1COc1ccn(-c2ccc(Cl)cc2)n1
- outcome [1]: inactive
- AC50 [2]: 2.12 µM (active)
- AC50 [3]: 3.23 µM (active)
- AC50 [4]: 2.57 µM (active)
- outcome [6]: inactive
- outcome [7]: inactive
- AC50 (SRD5A2 (gene 6716)): 34.1 µM (active)
- outcome [5]: inactive

SMILES: N#Cc1cc(Br)c(O)c(Br)c1
- outcome (IYD (gene 389434)): inactive

SMILES: CCCCNC(=O)n1c(NC(=O)OC)nc2ccccc21
- outcome [4]: inactive

SMILES: CCCCOC(=O)c1ccccc1C(=O)OCCCC
- outcome [1]: inactive
- outcome [2]: inactive
- outcome [3]: inactive
- outcome (IYD (gene 389434)): inactive
- outcome [4]: inactive
- outcome [5]: inactive

SMILES: OC(c1ccc(Cl)cc1)(c1cncnc1)c1ccccc1Cl (configuration not stated)
- outcome (IYD (gene 389434)): inactive
